AmpC no deterg – blocks E. coli AmpC beta-lactamase in detergent-free assay; P00811; AmpC nitrocefin hydrolysis, absorbance 480 nm, 0.0001% Triton; Potency, µM (top dose mostly 57.1 µM), without a hit: top-dose activity change, negative = inhibition, hits mostly inhibitors; hit rate 0.52% among 330,000;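 note: plate controls were no compound for no effect and no enzyme for full effect; nearly all actives have a fitted effect of over 20% in size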
Target sequence (P00811 whole entry, looked up): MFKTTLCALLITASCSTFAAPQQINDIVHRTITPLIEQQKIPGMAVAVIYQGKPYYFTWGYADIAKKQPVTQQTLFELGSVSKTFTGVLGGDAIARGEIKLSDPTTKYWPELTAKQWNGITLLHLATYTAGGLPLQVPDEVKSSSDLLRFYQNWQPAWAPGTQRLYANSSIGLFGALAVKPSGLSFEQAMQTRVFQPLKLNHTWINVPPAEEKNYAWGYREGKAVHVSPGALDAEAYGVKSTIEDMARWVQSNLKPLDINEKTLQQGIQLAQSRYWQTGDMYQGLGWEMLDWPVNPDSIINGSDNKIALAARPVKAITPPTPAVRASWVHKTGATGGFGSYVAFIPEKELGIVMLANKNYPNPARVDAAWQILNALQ
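20 mM phosphate pH 7.0 + 0.01% (detergent screen) or 0.0001% Triton X-100; 5.3 nM AmpC reagent; cpd preinc 15 min RT; nitrocefin (800 uM stock) to start; A480 q20 s × 4 min; Activity was normalised to no-enzyme and no-compound control wells.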
SARS PLpro yeast – blocks SARS-CoV papain-like protease in a yeast assay; hit rate 0.19% among 330,000; Potency, µM (series often up to 32.9 µM), without a hit: at the top dose activity, positive = growth rescue, actives largely listed as activators; AID 485353; S. cerevisiae expressing SARS-CoV PLpro, growth rescue; calls by dose curve; note: 0% is about no effect; nearly all actives have a fitted effect of over 55% in size
Giardia FBPA inh – inhibitors of Giardia lamblia fructose-1,6-bisphosphate aldolase; A8B2U2; purified Giardia FBPA; Potency, µM (highest dose often 59.6 µM), for the others: at the highest dose activity, negative = inhibition, hits mostly inhibitors; hit rate 0.71% among 290,000; note: % is set by controls: 0 for no effect and ±100 for the full control effect; nearly all actives have a fitted effect of over 55% in size
Target sequence (A8B2U2 whole entry, looked up): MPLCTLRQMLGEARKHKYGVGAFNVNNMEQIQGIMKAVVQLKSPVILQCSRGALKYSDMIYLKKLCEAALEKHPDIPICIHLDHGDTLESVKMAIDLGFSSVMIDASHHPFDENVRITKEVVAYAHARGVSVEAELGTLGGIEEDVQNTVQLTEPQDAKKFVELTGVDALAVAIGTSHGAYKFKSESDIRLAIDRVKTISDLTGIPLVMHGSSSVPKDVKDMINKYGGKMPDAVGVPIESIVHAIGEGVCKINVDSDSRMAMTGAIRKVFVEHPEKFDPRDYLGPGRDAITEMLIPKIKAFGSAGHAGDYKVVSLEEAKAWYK
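40 nM FBPA preincubated 10 min at RT with compound (up to 57.5 uM final), then substrate plus GAPDH/TPI/NAD/arsenate coupling and diaphorase/resazurin added. Fluorescence read after 20 min at RT, 525/598 nm.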
AmpC inh detg – AmpC beta-lactamase inhibition with detergent present | AID 485294 | hit rate 0.041% among 370,000 | AmpC hydrolysis of nitrocefin, absorbance 480 nm, 0.01% Triton | Potency, µM (titrated, usually from 114 µM), for the others: at the top dose activity change, negative = inhibition, most hits filed as inhibitors | P00811;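 note: 0% = no-compound wells and -100% = no-enzyme wells; nearly all actives have a fitted effect of over 25% in size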
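20 mM phosphate pH 7.0 + 0.01% (detergent screen) or 0.0001% Triton X-100; 5.3 nM AmpC reagent; cpd preinc 15 min RT; nitrocefin (800 uM stock) to start; A480 q20 s × 4 min; Activity was normalised to no-enzyme and no-compound control wells.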
* hit, by the source's call; ? = inconclusive; . = no result shown; [ ] = another dose, or the depositor's remark. Most compounds without a hit are left out; they make up all but 1.1% or so of the library. Unless noted, calls come from the whole dose curve; as a rule, active = well fitted curve in the direction sought with a large enough effect; inconclusive = small, poorly fitted or top-dose-only effect, or another doubt; inactive = no such curve, though single readings can be large; an effect the other way counts as inactive or inconclusive. Potency is the fitted concentration of half-maximal effect.

SMILES | AmpC no deterg | SARS PLpro yeast | Giardia FBPA inh | AmpC inh detg
Cc1ccc(NC(=O)Cc2ccc(-n3c(C)nc4cccnc43)cc2)c(Cl)c1 | . | . | . | -2%
FC(F)(F)c1ccnc(NCc2ccc(Cl)cc2)n1 | -21% | 1% | -1% | -21%
N#C/C(=N\Nc1ccc(Cl)cc1)C(=O)c1ccccc1 | -30% | -29% | -8% | -5%
CCOc1ccccc1Nc1nnc(SCC(=O)Nc2ccc3[nH]c(=O)[nH]c3c2)s1 | 18µM* | 2% | -18% | -3%
C=COC(=O)/C=C/C | . | . | 0% | .
S=c1[nH]nc(-c2ccccc2)n1/N=C/C=C/c1ccco1 | -56% | ? | 6% | -13%
CCOC(=O)c1c(NC(=O)CSc2nnc(-c3c[nH]c4ccccc34)n2CC)sc2c1CCCC2 | 1.4µM* | 4% | 0% | -5%
CCN(CC)S(=O)(=O)c1ccc(C)c(NC(=O)CNc2cccc(S(=O)(=O)N3CCCC3)c2)c1 | -28% | 2% | . | 0%
CCCCn1c(NC(=O)c2ccco2)c(C(=O)OCC)c2nc3ccccc3nc21 | 60% | 1% | 5µM* | -13%
O=c1c(N2CCOCC2)c(N2CCOCC2)c1=O | -1% | -2% | -1% | -3%
O=C(c1ccc(Br)cc1)N1CCCC1 | . | . | -1% | -7%
CC(C)CC(OC(=O)c1ccco1)C(=O)NC1CCCCC1 (configuration not stated) | 13% | -5% | 12% | 32µM*
CCCCCCCCCCCCCC/C(C(=O)O)=C(\C)C(=O)O | . | . | 11% | .
CCc1nnc(N/N=C/c2cc(Br)c(O)cc2O)n1N | -25% | -6% | ? | -8%
COc1ccc2nc(N3CCCCC3)c(C#N)cc2c1 | 2% | -7% | 18µM* | -14%
COc1ccc(OC)c2[nH]c(=O)c(CCNC(=O)C(C)C)cc12 | 10µM* | 4% | -30% | ?
COc1ccc([C@H]2OCC3C2CO[C@@H]3c2ccc(OC)c(OC)c2)cc1OC (some centres not stated) | . | . | 4% | .
CCCNC[C@H](O)COc1ccccc1C(=O)CCc1ccccc1 | . | . | -2% | .
Cc1ccc(C(=O)NC(=S)Nc2ccc(-c3ccc(CO)o3)cc2)cc1 | 25µM* | -3% | -8% | 6%
Cc1ccc(-c2cc(=O)c3cc(C)ccc3[nH]2)cc1 | -32% | 4% | 0%[89.2 µM] | ?
OCC1OC([S-])[C@H](O)C(O)C1O.[Au+] (some centres not stated) | . | . | -27% | .
Cn1c(COc2ccccc2)nnc1SCCSc1nnc(COc2ccccc2)n1C | -12% | 6% | 3% | ?
COc1ccc(C2/C=C\CN(CC(C)C)C(Cc3ccccc3)C(=O)N2Cc2ccc(F)cc2)cc1 (configuration not stated) | . | . | 0% | .
O=C1C=CC(=O)c2c(O)c(Cl)c(Cl)c(O)c21 | . | . | 13µM* | .
O=C(N/N=C/c1c[nH]c2ccccc12)c1cc(Cl)ccc1O | 16µM* | -4% | 9% | -9%
SMILES | AmpC no deterg | SARS PLpro yeast | Giardia FBPA inh | AmpC inh detg
Cc1ccc(SCC(=O)c2ccc(CC(=O)O)s2)cc1 | 20µM* | 1% | 17% | -7%
Oc1ccc(/C=N/N(c2ccccc2)c2ccccc2)c(O)c1O | 28µM* | 1% | . | 4%
Cc1ccc2c(C)cc(=S)[nH]c2c1 | -7% | 26% | 0% | 2%
CCOc1ccc2nc(N3CCCC(C(=O)Nc4cc(Cl)c(OC)cc4OC)C3)sc2c1 (configuration not stated) | . | . | . | -3%
Cc1nn(C(=O)c2cccc(F)c2)c(C)c1S(=O)(=O)N1CCCCCC1 | . | . | . | 5%
COC1=CC(=O)C(C(=O)c2ccccc2)=CC1=O | . | . | 1.1µM* | .
CN(C)c1ccc(NC(=O)c2ccc([N+](=O)[O-])cc2Cl)cc1 | -14% | 16% | -3% | 100µM*
O=C(Nc1cccc(-c2nc3ccccc3[nH]2)c1)c1cccc(NC(=O)c2ccco2)c1 | 3.2µM* | 3% | 4% | ?
CCOc1ccc(C2CC(c3cccc(OC)c3)n3nc(N)nc3N2)cc1 (configuration not stated) | 4.5µM* | -1% | 0% | ?
COc1ccc(COC(=O)C2=C(C)NC(=O)NC2c2cc(OC)ccc2OC)cc1 (configuration not stated) | -1% | -4% | 2% | -7%
Cc1noc(C)c1-c1ccc2ncnc(NC3CCCc4ccccc43)c2c1 (configuration not stated) | . | . | 1% | .
NC(Cc1cc(O)c(O)cc1O)C(=O)O (configuration not stated) | 7.1µM* | 1% | -13% | 50µM*
Cc1ccccc1C(=O)NC(C)C(c1cccs1)N1CCOCC1 (configuration not stated) | 2.8µM* | 6% | 4% | ?
COc1ccc2[nH]c(C)c(CCN(Cc3cccs3)C(=S)Nc3cccc(F)c3)c2c1 | 45µM* | -1% | ? | 3%
CCCCN(CC)c1nc(C)nc2c1c(C)c(C)n2-c1c(C)cc(C)cc1C | . | . | -16% | .
Cc1cc(SCC(=O)N/N=C/c2ccc(O)c(O)c2O)c(C)cc1Br | 18µM* | ? | 3.5µM* | 0%
CCOC(=O)c1ccc(N2C(=O)c3n[nH]c(-c4ccco4)c3C2c2cccc(O)c2)cc1 (configuration not stated) | . | . | . | -1%
Cc1ccc(C)c(S(=O)(=O)Nc2ccccc2C(=O)Nc2ccc(S(=O)(=O)Nc3ncccn3)cc2)c1 | 16µM* | -8% | 14% | -11%
Cc1cccc(N(C(=O)Cn2nnc3ccccc32)C(C(=O)NC(C)(C)C)c2ccsc2)c1C (configuration not stated) | 0.22µM* | ? | 2% | 0%
C=CC(C1=CC(=O)C(OC)=CC1=O)c1ccc(OC)cc1 (configuration not stated) | . | . | 20µM* | .

Compound activity deposited in PubChem by National Center for Advancing Translational Sciences (NCATS).
